Consider 19 compounds from PubChem BioAssay (NCATS).

A short description of test [1]: qHTS profiling for inhibitors of Plasmodium falciparum proliferation (AID 504749). Further: nearly all actives have a fitted effect of over 60% in size. Further: potency means the concentration at half of the fitted maximal effect.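 On activity, negative = inhibition: 0% = DMSO vehicle and full inhibition = artemisinin control.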 Particulars: P. falciparum in erythrocytes, SYBR Green DNA, 72 h. Summed up: (§1)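 SYBR Green fluorescence of parasite DNA, read after lysis and overnight dark incubation, measured growth over 72 h in erythrocyte culture at 0.3% parasitemia and 2.5% hematocrit. Data normalised to DMSO and 0.29 uM artemisinin, with plate-drift correction.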
Background: Quantitative high-throughput screening tests each substance at several concentrations.

The test system of test [2] is 3D7. Described as above. The following applies: P. falciparum in erythrocytes, SYBR Green DNA, 72 h; series mostly up to 28.7 µM. Summed up:
as §1

Test [3] deals with 7G8. The test is described as above. Particulars: P. falciparum in erythrocytes, SYBR Green DNA, 72 h; series mostly up to 28.7 µM. The method in brief:
as §1

The test system of test [4] is AA1029. Described as above. The following applies: P. falciparum in erythrocytes, SYBR Green DNA, 72 h; series mostly up to 28.7 µM. The method in brief: as §1
Test [5] concerns AS120. Described as above. Particulars: P. falciparum in erythrocytes, SYBR Green DNA, 72 h; series mostly up to 28.7 µM. Summed up: as §1
Test [6] concerns ATS189. Described as above. Particulars: P. falciparum in erythrocytes, SYBR Green DNA, 72 h; series mostly up to 28.7 µM. Summed up:
as §1

In test [7] the test system is ATS95. Described as above. Particulars: P. falciparum in erythrocytes, SYBR Green DNA, 72 h; series mostly up to 28.7 µM. Summed up:
as §1

Test [8] deals with C2A. Described as above. Particulars: P. falciparum in erythrocytes, SYBR Green DNA, 72 h; series mostly up to 28.7 µM. Summed up: as §1
Test [9] is described as follows: Quantitative High-Throughput drug screen in 47 multiple myeloma cell lines against the NCATS MIPE library collection: PCM6_Riken cell viability assay (AID 1919870). Further: nearly all actives have a fitted effect of over 30% in size. The following applies: CellTiter-Glo ATP, 48 h; series mostly up to 45.8 µM. The method in brief:
(§2)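 ATP-based CellTiter-Glo luminescence after 48 h drug exposure (37 °C, 5% CO2) of 500 myeloma cells per well. DMSO-only wells set 100% viability, media-only wells 0%; MIPE 4.0 library added by pin tool.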
A general note: Cellular ATP, detected with luciferase, serves as a proxy for viable cell number.

The nature of test [10]: Quantitative High-Throughput drug screen in 47 multiple myeloma cell lines against the NCATS MIPE library collection: RPMI8226_ATCC cell viability assay (AID 1919871). Further: nearly all actives have a fitted effect of over 30% in size. The following applies: RPMI8226 myeloma viability, CellTiter-Glo ATP luminescence, 48 h; series mostly up to 45.8 µM. Summed up:
as §2

Test [11] is described as follows: Quantitative High-Throughput drug screen in 47 multiple myeloma cell lines against the NCATS MIPE library collection: OPM2_DSMZ cell viability assay (AID 1919872). Further: nearly all actives have a fitted effect of over 30% in size. Particulars: OPM2 myeloma viability, CellTiter-Glo ATP luminescence, 48 h; series mostly up to 45.8 µM. Summed up:
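CellTiter-Glo ATP luminescence gave viability after 48 h compound treatment at 37C of 500 multiple myeloma cells per well. Normalisation used DMSO-only wells as 100% and media-only wells as 0% viability; primary qHTS of approved and investigational drugs.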

Test [12] in a line: Quantitative High-Throughput drug screen in 47 multiple myeloma cell lines against the NCATS MIPE library collection: KMS11_JCRBsus cell viability assay (AID 1919873). Further: nearly all actives have a fitted effect of over 50% in size. Particulars: KMS11 myeloma viability, CellTiter-Glo ATP luminescence, 48 h; series mostly up to 45.8 µM. The method in brief: as §2
A short description of test [13]: Quantitative High-Throughput drug screen in 47 multiple myeloma cell lines against the NCATS MIPE library collection: KMS28BM_JCRB cell viability assay (AID 1919874). Further: nearly all actives have a fitted effect of over 35% in size. Particulars: CellTiter-Glo ATP, 48 h; series mostly up to 45.8 µM. Summed up: as §2
Test [14] can be described thus: qHTS drug screen for cell cycle checkpoint inhibitors in PARPi-resistant BRCA-mutant ovarian cancer cell lines. (AID 1963452; calls by dose curve; further: potency means the concentration at half of the fitted maximal effect). Particulars: PEO1/OlaR viability, CellTiter-Glo luminescence, 96 h; for Z-AUC: stronger effect = lower value. The method in brief:
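PEO1, PEO4 and PEO1/OlaR ovarian cancer cells, 600 per well, exposed 96 h at 37C to a dilution series. Viability read by CellTiter-Glo luminescence, normalized to DMSO and empty wells; activity summarized as Z-AUC.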

[15] abbreviates: at 28.7 µM (top of the series), parasite line A.
[16] abbreviates: at 28.7 µM (top of the series), parasite line B.

Records with an inconclusive call do not appear. The source made the active and inactive calls. Unless noted, the call rests on the fitted dose curve; in most records, active means well fitted curve in the direction sought with a large enough effect; inconclusive means small, poorly fitted or top-dose-only effect, or another doubt; inactive means no such curve, though single readings can be large; an effect the other way counts as inactive or inconclusive.

Turning to `O=c1oc2ccccc2c(O)c1Cc1c(O)c2ccccc2oc1=O`, the activity, negative = inhibition in test [1] (at 12.8 µM (top of the series), parasite line A) was 7.78% (inactive); in [1] (at 12.8 µM (top of the series), parasite line B), 2.51% (inactive). Moreover, the Potency entry in test [2], in [3], in [4], in [5], in test [6] and in test [7] was “inactive” in each case. Moreover, the Potency entry in [8] was “inactive”.
As for `C[C@]12CC[C@H]3[C@@H](CC[C@@]45O[C@H]4C(O)=C(C#N)C[C@]35C)[C@H]1CC[C@H]2O`, the Potency entry in test [9], in test [10] and in test [12] was “inactive” in each case. Besides, the result in [11] and in test [13] was inactive.
Take `COc1cccc2c1C(=O)c1c(O)c3c(c(O)c1C2=O)C[C@@](O)(C(=O)CO)CC3OC1CC(N2CCOC(OC)C2)C(O)C(C)O1` (stereo partly drawn): the Potency in test [14] is 0.0078 µM (active). In addition, the Z-AUC in [14] (measured here: PEO1 parental Z-AUC) is -3.26; in test [14] (measured here: PEO4 Z-AUC) it was -2.98.
Consider `CCCCCCC(=O)CCCCCC/C=C/C[C@@H](O)[C@H](O)[C@@](N)(CO)C(=O)O`, for which the activity, negative = inhibition in test [1] (setting [15]) is 16.1% (inactive); in test [1] (setting [16]), 7.92% (inactive). The Potency entry in test [2], in test [3], in [4], in test [5], in test [6] and in test [7] was “inactive” in each case. Further, in [8], the Potency entry was “inactive”.
Consider `CC(C)(C)NCC(O)c1ccccc1Cl` (stereo not drawn), for which the activity, negative = inhibition in test [1] (setting [15]) was -1.78% (inactive). For the same compound, the Potency entry in test [2] and in test [8] was “inactive” each time. For the same compound, the Potency in test [3] is 11.2 µM (active).
In the case of `O=C1c2ccccc2C(=O)c2ccccc21`, the activity, negative = inhibition in test [1] (setting [15]) was -2.68% (inactive); in test [1] (setting [16]), 6.43% (inactive). In test [3], the Potency is 5.01 µM (active). Besides, the Potency result in [4], in test [5], in test [7] and in test [8] was “inactive” in each case.
Regarding `O=C1c2ccccc2C(=O)C1C(=O)C(c1ccccc1)c1ccccc1`, the activity, negative = inhibition in test [1] (setting [15]) was 4.21% (inactive); in [1] (setting [16]) it was -28% (inactive). The Potency entry in test [4], in test [6], in [7] and in test [8] was “inactive” each time.
Take `NCCc1ccc(O)cc1`: the activity, negative = inhibition is 8.86% (inactive) in [1] (setting [15]) and 7.85% (inactive) in [1] (setting [16]). In addition, the Potency result in test [2], in test [3], in test [4], in test [5], in test [6] and in test [7] was “inactive” in each case. Moreover, the Potency result in [8] was “inactive”.
For the compound `C[C@]12CC[C@@H]3c4ccc(OC(=O)N(CCCl)CCCl)cc4CC[C@H]3[C@@H]1CC[C@@H]2O`, the activity, negative = inhibition in test [1] (setting [15]) was 15.2% (inactive); in test [1] (setting [16]), 2.03% (inactive). Further, the Potency entry in [2], in [3], in test [4], in test [5], in test [6] and in test [7] was “inactive” in each case. Moreover, the Potency result in test [8] was “inactive”.
For the compound `C=C(C)[C@H]1CN[C@H](C(=O)O)[C@H]1CC(=O)O`, the figures for the activity, negative = inhibition in test [1] (setting [15]) and in [1] (setting [16]) were 3.91% (inactive) and 11.4% (inactive), respectively. Also, the Potency result in test [2], in test [4], in [5], in [6], in test [7] and in test [8] was “inactive” each time.
For `CCOC(=O)CC(SP(=S)(OC)OC)C(=O)OCC` (stereo not drawn), the activity, negative = inhibition was 10.2% (inactive) in [1] (setting [15]) and -3.96% (inactive) in test [1] (setting [16]). The Potency entry in test [2], in [3], in test [4], in [5], in test [6] and in test [7] was “inactive” throughout. Further, the Potency result in test [8] was “inactive”.
Consider `CCCCC/C=C\C/C=C\C/C=C\C/C=C\CCCC(=O)NCC(=O)O`, for which the activity, negative = inhibition was -21.1% (inactive) in [1] (at 2.67 µM (top of the series), parasite line A); 4.55% (inactive) in test [1] (at 2.67 µM (top of the series), parasite line B); -0.415% [at 2.67 µM] (inactive) in test [2]; -4.42% [at 2.67 µM] (inactive) in test [3]; -5.7% [at 2.67 µM] (inactive) in test [4]; -10.8% [at 2.67 µM] (inactive) in [5]. Besides, the activity, negative = inhibition in [6] is -4.38% [at 2.67 µM] (inactive); in test [7] it was -8.06% [at 2.67 µM] (inactive); in [8], -0.778% [at 2.67 µM] (inactive).
On to `CN1C(=O)NC(=O)C(C)(C2=CCCCC2)C1=O` (stereo not drawn), for which, in test [1] (setting [16]), the activity, negative = inhibition was 7.06% (inactive). Besides, the Potency entry in test [2], in test [3], in test [4], in test [5], in test [6] and in test [7] was “inactive” throughout. For the same compound, in [8], the Potency result is “inactive”.
For `COP(=S)(OC)Oc1ccc(S(=O)(=O)N(C)C)cc1`, the activity, negative = inhibition in test [1] (setting [15]) was 14.2% (inactive); in test [1] (setting [16]), 1.31% (inactive). For the same compound, the Potency entry in [2], in [3], in test [4], in test [5], in test [6] and in test [7] was “inactive” each time. Also, the Potency result in test [8] is “inactive”.
`O=C1Nc2ccc(Cl)cc2C(c2ccccc2Cl)=NC1O` (stereo not drawn): the values for the activity, negative = inhibition in [1] (setting [15]) and in test [1] (setting [16]) were 2.17% (inactive) and -14% (inactive), respectively. For the same compound, the Potency entry in [2], in [3], in [4], in [5], in [6] and in [8] was “inactive” throughout.
Regarding `CC(C)(C)NCC(O)c1cc(Cl)c(N)c(C(F)(F)F)c1` (stereo not drawn), the Potency in test [1] (parasite line A) is 14.1 µM (active); in test [1] (parasite line B), 4.47 µM (active); in test [3], 4.47 µM (active); in test [4], 7.94 µM (active); in test [5] it was 5.62 µM (active); in test [6], 7.08 µM (active). The Potency in test [8] is 10 µM (active). For the same compound, in [2], the Potency result is “inactive”.
Take `COP(=S)(OC)Oc1ccc(SC)c(C)c1`: the activity, negative = inhibition in test [1] (setting [15]) is 8.16% (inactive); in test [1] (setting [16]) it was 12.2% (inactive). The Potency entry in [2], in [3], in test [4], in test [5], in [6] and in test [7] was “inactive” throughout. Moreover, the Potency result in [8] is “inactive”.
For `O=C1OC(c2ccc(O)c(S(=O)(=O)O)c2)(c2ccc(O)c(S(=O)(=O)O)c2)c2c(Br)c(Br)c(Br)c(Br)c21`, the activity, negative = inhibition was 4.12% (inactive) in test [1] (setting [15]) and 7.49% (inactive) in test [1] (setting [16]). The Potency result in [2], in [3], in [4], in test [5], in test [6] and in test [7] was “inactive” each time. Moreover, the Potency result in [8] was “inactive”.
As for `Cc1nnc2n1-c1ccc(Cl)cc1C(c1ccccc1)=NC2`, the activity, negative = inhibition was -6.67% (inactive) in [1] (setting [15]) and 6.11% (inactive) in test [1] (setting [16]). Besides, the Potency result in [4], in test [5] and in [8] was “inactive” throughout.
